Experimental data: PubChem BioAssay (EPA / NIEHS)
Values joined by “and” are separate entries in the source; they are usually repeats but may differ in a detail not shown here. Equal entries are not always repeated. Results filed as inconclusive are left out. Some compounds were tested as several samples or in several runs, with calls that do not always agree. Active and inactive are the calls of the source. Rule for the calls: active = hit-call score of the fitted dose curve at least 0.9, where 1 is the maximum; inconclusive = response in the unintended direction; inactive = score below 0.9.

Experiments:
[1] = biological target: Luciferin 4-monooxygenase (Photinus pyralis) (UniProt P08659); assay: CCTE_Simmons_QuantiLum_inhib_2: CCTE's Firefly Luciferase Inhibition Assay, Simmons Lab (AID 2283767);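 for AC50: potency for inhibitors that lower luciferase luminescence relative to DMSO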
How it was run: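 Eight test concentrations, 5 nM up to 87.5 uM final, preincubated 30min at 37C in the dark with purified luciferase (0.5% DMSO final). Detection reagent (150uM D-luciferin, 147uM dATP, 75uM CoA, pH 7.8) injected per well before kinetic luminescence read; three replicates.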

[2] = ACEA_AR_agonist_AUC_viability: ACEA Biosciences xCELLigence Real-Time Cell Analysis on Androgen Receptor Agonism for Viability (AID 2283775);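 for AC50: viability read 80 hours after compound addition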
How it was run: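 22Rv1 cells; impedance growth kinetics; 8-pt 1:4 dilutions from 100 uM top final, ≤0.5% DMSO; n = 2; 80 h read; AUC viability, loss-of-signal vs DMSO.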

[3] = ACEA_AR_antagonist_AUC_viability: ACEA Biosciences xCELLigence Real-Time Cell Analysis on Androgen Receptor Antagonism for Viability (AID 2283776);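 note: 22Rv1 human prostate cancer cells growing on impedance electrode plates; area under impedance growth curve at 80 h after dosing as viability; hits lower the growth signal relative to DMSO meaning cytotoxicity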
How it was run: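 Viability endpoint from label-free cell-index monitoring: 22Rv1 cultures treated with an eight-point 1:4 dilution series starting at 100 uM final, AUC at 80 h fitted against DMSO.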

[4] = ArunA_CellTiter_hNP: Viability Assessment in the ArunA Biomedical's Oris Neural Crest (hNC) Cell Migration Assay (AID 2283753)
How it was run: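 Viability read with CellTiter 96 Aqueous One after 72 h chemical exposure of human hNP1 neuroprogenitors, which were plated on Matrigel in LIF/bFGF medium 16 h beforehand. Endpoint fitted in positive direction relative to DMSO.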

[5] = ArunA_Migration_hNP: ArunA Biomedical's Oris Neuroprogenitor (hNP) Cell Migration Assay (AID 2283754)
How it was run: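 Readout is calcein-AM fluorescence (ex494/em517) of cells migrating into the detection zone, relative to DMSO. hNP1 cells (H9-derived) grown on Matrigel behind stoppers 16 h, then stoppers pulled and chemical applied 72 h; cytochalasin D as control.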

[6] = ArunA_NOG_NucleusCount: ArunA Biomedical's Neurite Outgrowth (NOG) Assay for Nucleus Count (AID 2283756)
How it was run: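 Viable neuron count, from Hoechst nuclei passing size and intensity gates, imaged at 20x on differentiated H9-derived human neurons. Exposure lasted 48 h from seeding; activity was scored relative to DMSO.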

[7] = ArunA_NOG_NeuritesPerNeuron: ArunA Biomedical's Neurite Outgrowth (NOG) Assay for Neurites Per Neuron (AID 2283758)
How it was run: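 Differentiated human H9-derived neurons exposed to chemicals for 48 h from seeding, then stained with Hoechst and βIII-tubulin/DyLight 488. Automated imaging counted neurites (processes >10 um) per valid neuron; loss of signal versus DMSO scored.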

[8] = ArunA_NOG_BranchPointsPerNeurite: ArunA Biomedical's Neurite Outgrowth (NOG) Assay for Branch Points Per Neurite (AID 2283759)
How it was run: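 Automated image analysis traced neurites (processes >10 um) from valid cell bodies after Hoechst and βIII-tubulin staining. hNN cells from H9 embryonic stem cells, 48 h exposure. Fitted bidirectionally against DMSO.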

[9] = test system: zebrafish Androgen Receptor (AR), gene 100005148; assay: ATG_zfAR_XSP1: Attagene TRANS-FACTORIAL Multi-Species (XSP1) HepG2 Assay for zebrafish Androgen Receptor (AR) (AID 2283771)
How it was run: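 Gain-of-signal versus DMSO was measured as reporter transcripts quantified by RT-PCR, fluorescent labelling and capillary electrophoresis after 24 h chemical exposure. The cells were HepG2 expressing a chimeric zebrafish AR-GAL4, co-stimulated with 3 nM 6-alpha-fluorotestosterone.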

[10] = biological target: zebrafish Estrogen Receptor (ESR1), esr1 (gene 259252) (UniProt P57717); assay: ATG_zfER1_XSP1: Attagene TRANS-FACTORIAL Multi-Species (XSP1) HepG2 Assay for zebrafish Estrogen Receptor (ESR1) (AID 2283772)
How it was run: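 Exogenous chimeric receptor-GAL4 activity is measured in transiently transfected human HepG2 liver cells after 24 h compound exposure. Reporter transcripts are detected by RT-PCR and fluorescent capillary electrophoresis, analysed for signal gain relative to DMSO.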

[11] = test system: zebrafish Estrogen Receptor (ESR2B), gene 317733; assay: ATG_zfER2b_XSP1: Attagene TRANS-FACTORIAL Multi-Species (XSP1) HepG2 Assay for zebrafish Estrogen Receptor (ESR2B) (AID 2283773)
How it was run: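 Multiplexed TRANS format in transfected HepG2 liver cells, chimeric NR-Gal4 from zebrafish ESR2B. 24 h dosing; medium contains 3 nM 6-alpha-fluorotestosterone. mRNA induction by RT-PCR/CE, positive direction vs DMSO.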

[12] = test system: frog Estrogen Receptor (ESR2), gene 100174814; assay: ATG_frER2_XSP1: Attagene TRANS-FACTORIAL Multi-Species (XSP1) HepG2 Assay for frog Estrogen Receptor (ESR2) (AID 2283774)
How it was run: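 HepG2, transient MRTU transfection (GAL4-UAS reporters, exogenous NR-Gal4 chimeras); 24 h compound exposure; 3 nM 6α-fluorotestosterone co-added; total RNA → RT-PCR → 6-FAM primer extension → HpaI → CE. Positive direction vs DMSO.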

[13] = test system: frog Estrogen Receptor (ESR1), gene 398734; assay: ATG_frER1_XSP1: Attagene TRANS-FACTORIAL Multi-Species (XSP1) HepG2 Assay for frog Estrogen Receptor (ESR1) (AID 2283777)
How it was run: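 Transient MRTU transfection, HepG2 (human liver); 24 h dosing, 3 nM 6α-fluorotestosterone co-added; RNA → RT-PCR → 6-FAM labeling → CE; upward activity vs DMSO.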

[14] = test system: zebrafish Estrogen Receptor (ESR2A), gene 317734; assay: ATG_zfER2a_XSP1: Attagene TRANS-FACTORIAL Multi-Species (XSP1) HepG2 Assay for zebrafish Estrogen Receptor (ESR2A) (AID 2283778)
How it was run: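 Transient transfection of HepG2 (human liver) with MRTU constructs; chemical dosing for 24 h; medium contained 3 nM 6-alpha-fluorotestosterone to partly stimulate AR. RT-PCR/CE fluorescence of reporter transcripts; positive direction vs DMSO.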

[15] = biological target: chicken Estrogen Receptor (ESR1), ESR1 (gene 396099) (UniProt P06212); assay: ATG_chERa_XSP1: Attagene TRANS-FACTORIAL Multi-Species (XSP1) HepG2 Assay for chicken Estrogen Receptor (ESR1) (AID 2283779)
How it was run: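 Read-out: fluorescent reporter mRNA fragments resolved by capillary electrophoresis after RT-PCR and HpaI digestion. Transfected HepG2 cells carried chimeric NR-Gal4 constructs, were dosed 24 h with 3 nM 6-alpha-fluorotestosterone added, and activity was fitted upward relative to DMSO.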

[16] = biological target: Estrogen receptor (Homo sapiens) (UniProt P03372); assay: ATG_hERa_XSP1: Attagene TRANS-FACTORIAL Multi-Species (XSP1) HepG2 Assay for human Estrogen Receptor (ESR1) (AID 2283780)
How it was run: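 Reporter transcripts from multiplexed GAL4-UAS units driven by NR-Gal4 chimeras in transiently transfected HepG2 were measured by RT-PCR with capillary electrophoresis 24 h post-dose, with 3 nM 6-alpha-fluorotestosterone present; gain-of-signal relative to DMSO.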

[17] = test system: chicken Androgen Receptor (AR), gene 422165; assay: ATG_chAR_XSP1: Attagene TRANS-FACTORIAL Multi-Species (XSP1) HepG2 Assay for chicken Androgen Receptor (AR) (AID 2283768)
How it was run: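 Reporter mRNA read by RT-PCR with fluorescent labelling and capillary electrophoresis 24 h after chemical dosing of transiently transfected HepG2 cells. Chicken AR-Gal4 chimera, partially stimulated with 3 nM 6-alpha-fluorotestosterone; activity fitted upward relative to DMSO.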

[18] = test system: frog Androgen Receptor (AR), gene 399456; assay: ATG_frAR_XSP1: Attagene TRANS-FACTORIAL Multi-Species (XSP1) HepG2 Assay for frog Androgen Receptor (AR) (AID 2283770)

chicken Estrogen Receptor (ESR1), ESR1 (gene 396099), sequence (P06212 whole entry, looked up, the tested form may be a part): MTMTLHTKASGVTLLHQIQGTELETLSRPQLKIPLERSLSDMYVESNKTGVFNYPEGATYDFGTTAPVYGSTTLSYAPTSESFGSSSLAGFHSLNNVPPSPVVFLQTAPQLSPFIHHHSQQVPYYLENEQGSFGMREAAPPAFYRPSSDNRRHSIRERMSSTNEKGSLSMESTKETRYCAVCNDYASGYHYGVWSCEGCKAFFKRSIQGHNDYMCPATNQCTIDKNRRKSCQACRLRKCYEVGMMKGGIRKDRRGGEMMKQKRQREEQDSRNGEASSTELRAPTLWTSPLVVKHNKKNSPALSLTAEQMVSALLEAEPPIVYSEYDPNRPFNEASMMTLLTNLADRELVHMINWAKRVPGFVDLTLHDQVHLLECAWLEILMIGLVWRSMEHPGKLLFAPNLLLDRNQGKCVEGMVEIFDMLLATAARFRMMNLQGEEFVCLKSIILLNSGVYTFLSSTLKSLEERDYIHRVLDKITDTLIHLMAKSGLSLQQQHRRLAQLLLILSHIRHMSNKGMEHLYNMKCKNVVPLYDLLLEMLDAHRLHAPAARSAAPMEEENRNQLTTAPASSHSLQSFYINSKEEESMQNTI
Luciferin 4-monooxygenase (Photinus pyralis), sequence (P08659 whole entry, looked up): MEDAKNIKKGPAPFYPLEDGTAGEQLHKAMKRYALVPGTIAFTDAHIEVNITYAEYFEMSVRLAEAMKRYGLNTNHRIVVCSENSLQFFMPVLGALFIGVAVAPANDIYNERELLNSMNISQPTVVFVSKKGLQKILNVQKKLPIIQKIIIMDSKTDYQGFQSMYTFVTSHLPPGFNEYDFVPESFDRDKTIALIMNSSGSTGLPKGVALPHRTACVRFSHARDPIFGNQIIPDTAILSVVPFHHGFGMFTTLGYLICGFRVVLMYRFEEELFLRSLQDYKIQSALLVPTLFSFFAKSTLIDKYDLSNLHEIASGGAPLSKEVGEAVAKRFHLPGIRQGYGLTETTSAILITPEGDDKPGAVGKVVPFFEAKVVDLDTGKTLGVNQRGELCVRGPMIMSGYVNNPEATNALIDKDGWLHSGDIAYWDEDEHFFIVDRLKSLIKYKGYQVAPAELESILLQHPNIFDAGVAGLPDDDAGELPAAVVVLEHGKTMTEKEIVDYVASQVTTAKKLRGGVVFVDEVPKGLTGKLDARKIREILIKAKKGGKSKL
zebrafish Estrogen Receptor (ESR1), esr1 (gene 259252), sequence (P57717 whole entry, looked up, the tested form may be a part): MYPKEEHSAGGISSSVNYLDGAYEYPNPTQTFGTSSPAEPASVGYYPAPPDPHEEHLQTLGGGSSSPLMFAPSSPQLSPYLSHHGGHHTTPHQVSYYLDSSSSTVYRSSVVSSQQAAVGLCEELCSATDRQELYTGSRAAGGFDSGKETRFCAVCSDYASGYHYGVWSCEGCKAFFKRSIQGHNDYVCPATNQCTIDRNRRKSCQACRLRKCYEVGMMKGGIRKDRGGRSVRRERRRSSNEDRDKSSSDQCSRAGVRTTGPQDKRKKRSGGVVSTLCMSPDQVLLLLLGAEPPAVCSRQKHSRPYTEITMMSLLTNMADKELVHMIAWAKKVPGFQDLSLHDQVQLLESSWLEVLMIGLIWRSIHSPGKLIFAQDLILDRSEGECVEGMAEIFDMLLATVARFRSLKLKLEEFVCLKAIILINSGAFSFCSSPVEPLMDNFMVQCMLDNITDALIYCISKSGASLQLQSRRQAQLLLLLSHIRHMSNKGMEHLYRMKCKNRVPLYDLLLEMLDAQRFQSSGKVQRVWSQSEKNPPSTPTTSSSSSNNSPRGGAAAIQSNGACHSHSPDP
Estrogen receptor (Homo sapiens), sequence (P03372 whole entry, looked up, the tested form may be a part): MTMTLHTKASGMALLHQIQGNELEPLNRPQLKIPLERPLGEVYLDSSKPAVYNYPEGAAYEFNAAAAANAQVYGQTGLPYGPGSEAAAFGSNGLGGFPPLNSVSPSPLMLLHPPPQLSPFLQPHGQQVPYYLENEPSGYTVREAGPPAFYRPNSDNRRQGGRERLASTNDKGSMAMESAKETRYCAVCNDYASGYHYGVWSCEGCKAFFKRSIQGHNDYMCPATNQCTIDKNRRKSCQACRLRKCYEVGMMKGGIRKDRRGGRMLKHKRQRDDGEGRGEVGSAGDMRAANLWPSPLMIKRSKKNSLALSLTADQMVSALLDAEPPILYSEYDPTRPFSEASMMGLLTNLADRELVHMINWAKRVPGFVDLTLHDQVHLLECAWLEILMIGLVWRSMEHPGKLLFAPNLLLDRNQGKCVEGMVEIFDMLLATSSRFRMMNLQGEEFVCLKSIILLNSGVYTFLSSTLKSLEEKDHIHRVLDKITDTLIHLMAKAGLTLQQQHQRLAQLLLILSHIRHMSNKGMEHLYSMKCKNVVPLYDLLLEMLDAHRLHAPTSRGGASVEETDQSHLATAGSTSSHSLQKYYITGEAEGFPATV

Structure (SMILES): CCOP(=S)(OCC)SCSP(=S)(OCC)OCC
- outcome [1]: inactive
- outcome [2]: inactive
- AC50 [3]: 67 µM (active)

Structure (SMILES): Cc1ccc(N)cc1Cl
- outcome [1]: inactive
- outcome [2]: inactive
- outcome [3]: inactive

Structure (SMILES): ClC1(Cl)C2(Cl)C3(Cl)C4(Cl)C(Cl)(Cl)C5(Cl)C3(Cl)C1(Cl)C5(Cl)C24Cl (stereo unspecified)
- outcome [4]: inactive
- outcome [5]: inactive
- outcome [6]: inactive
- outcome [7]: inactive
- outcome [8]: inactive
- outcome [2]: inactive
- outcome [3]: inactive

Structure (SMILES): CC1(C)CCC(Cc2ccc(Cl)cc2)C1(O)Cn1cncn1 (stereo unspecified)
- outcome [1]: inactive
- AC50 [9]: 165 µM (active)
- outcome [10]: inactive
- AC50 [11]: 27.7 µM (active)
- AC50 [12]: 26.3 µM (active)
- outcome [2]: inactive
- outcome [3]: inactive
- outcome [13]: inactive
- outcome [14]: inactive
- AC50 [15]: 1.35 µM (active)
- AC50 [16]: 5.17 µM (active)

Structure (SMILES): C[C@H]1CCCC(=O)CCC/C=C/c2cc(O)cc(O)c2C(=O)O1
- outcome [1]: inactive
- AC50 [2]: 30.3 µM (active)
- outcome [2]: inactive
- AC50 [3]: 31.3 µM (active) and 9.08 µM (active)

Structure (SMILES): OCc1ccco1
- outcome [1]: inactive
- outcome [2]: inactive
- outcome [3]: inactive

Structure (SMILES): Clc1ccc(COC(Cn2ccnc2)c2ccc(Cl)cc2Cl)cc1 (stereo unspecified)
- outcome [1]: inactive

Structure (SMILES): CCCCCCCCSC(=O)Oc1cc(Cl)nnc1-c1ccccc1
- AC50 [1]: 81.7 µM (active)

Structure (SMILES): C[C@]12CCC(=O)C[C@@H]1CC[C@@H]1[C@@H]2CC[C@]2(C)[C@@H](O)CC[C@@H]12
- AC50 [17]: 0.282 µM (active)
- AC50 [18]: 0.177 µM (active)
- AC50 [9]: 0.0358 µM (active)
- AC50 [11]: 1 µM (active)
- AC50 [12]: 1.31 µM (active)
- outcome [13]: inactive
- AC50 [14]: 0.851 µM (active)
- outcome [15]: inactive

Structure (SMILES): O=C1C2(Cl)C3(Cl)C4(Cl)C(Cl)(Cl)C5(Cl)C3(Cl)C1(Cl)C5(Cl)C24Cl (stereo unspecified)
- AC50 [11]: 1.93 µM (active)
- AC50 [12]: 2.24 µM (active)
- AC50 [13]: 0.271 µM (active)
- AC50 [15]: 0.0284 µM (active)

Structure (SMILES): C1CCC(NC2CCCCC2)CC1
- outcome [3]: inactive

Structure (SMILES): c1cc[c]([Hg][c]2ccccc2)cc1
- AC50 [2]: 26.6 µM (active)
- AC50 [3]: 16.6 µM (active)

Structure (SMILES): Cc1ccccc1C(=O)Nc1cccc(OC(C)C)c1
- outcome [2]: inactive
- outcome [3]: inactive

Structure (SMILES): C[C@@H]1C[C@@H]([C@H](O)CC2CC(=O)NC(=O)C2)C(=O)[C@@H](C)C1
- AC50 [2]: 2.1 µM (active)
- AC50 [3]: 1.35 µM (active)

Structure (SMILES): Oc1ccc(-c2ccccc2)cc1
- outcome [2]: inactive
- AC50 [3]: 1.1 µM (active)

Structure (SMILES): CCC(=O)C(CC(C)N(C)C)(c1ccccc1)c1ccccc1 (stereo unspecified)
- AC50 [2]: 22.3 µM (active)
- AC50 [3]: 32.9 µM (active)

Structure (SMILES): CN(C)N=O
- outcome [2]: inactive
- outcome [3]: inactive

Structure (SMILES): [O-][Cl+2]([O-])O
- outcome [2]: inactive
- outcome [3]: inactive

Structure (SMILES): CC(=O)[O][Hg][c]1ccccc1
- AC50 [2]: 1.68 µM (active)
- AC50 [3]: 1.63 µM (active)

Structure (SMILES): O=C(O)C(F)(F)C(F)(F)C(F)(F)C(F)(F)C(F)(F)C(F)(F)C(F)(F)C(F)(F)C(F)(F)C(F)(F)F
- AC50 [2]: 36 µM (active)
- outcome [3]: inactive

Structure (SMILES): Clc1nc(Cl)nc(Cl)n1
- outcome [3]: inactive

Structure (SMILES): Clc1ccc(C2(Cn3cncn3)CC(Br)CO2)c(Cl)c1 (stereo unspecified)
- outcome [2]: inactive
- outcome [3]: inactive

Structure (SMILES): COc1ccc(C=O)cc1
- outcome [2]: inactive
- outcome [3]: inactive

Structure (SMILES): O=C(NCO)NCO
- outcome [2]: inactive
- outcome [3]: inactive

Structure (SMILES): C=CC#N
- outcome [3]: inactive

Structure (SMILES): CC(C)(OO)c1ccccc1
- outcome [2]: inactive
- outcome [3]: inactive

Structure (SMILES): COc1cc(-c2ccc(N)c(OC)c2)ccc1N
- AC50 [2]: 27.1 µM (active)
- AC50 [3]: 18.4 µM (active) and 22.3 µM (active)

Structure (SMILES): CNC
- outcome [3]: inactive

Structure (SMILES): CC(=O)c1cc(C(C)(C)C)cc2c1CCC2(C)C
- outcome [3]: inactive

Structure (SMILES): CC(C)C1CCC(Cc2ccc(Cl)cc2)C1(O)Cn1cncn1 (stereo unspecified)
- outcome [2]: inactive
- AC50 [3]: 4.94 µM (active)

Structure (SMILES): O=C1C(Cl)=C(Cl)C(=O)c2ccccc21
- outcome [2]: inactive
- outcome [3]: inactive

Structure (SMILES): O=S(=O)(c1ccc(Cl)cc1)c1ccc(Cl)cc1
- outcome [2]: inactive
- outcome [3]: inactive

Structure (SMILES): O=C(O)C(Cl)(Cl)Cl
- outcome [3]: inactive

Structure (SMILES): Cn1sc(Cl)cc1=O
- AC50 [2]: 77.2 µM (active)
- AC50 [3]: 80.7 µM (active)

Structure (SMILES): COC(=O)c1sccc1S(=O)(=O)NC(=O)Nc1nc(C)nc(OC)n1
- outcome [3]: inactive

Structure (SMILES): ClC(Cl)=C(Cl)C(Cl)=C(Cl)Cl
- outcome [3]: inactive

Structure (SMILES): O=C/C=C/c1ccccc1
- outcome [2]: inactive
- outcome [3]: inactive
